In PubChem BioAssay AID1159580 (chemical genetic matrix, 2015):
The whole screen tested about 5,500 compounds, of which about 2,000 (36%) were called active. About 18% were inconclusive and are not listed. Rule as the data show it: active = normalized growth mostly below about 0.91 (no sharp cut-off); inconclusive = no clear call, values can overlap the other calls; inactive = mostly above about 0.92. Some of the results follow.

Test: chemical genetic growth profiling, strain panel (AID 1159580);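 also: tested at 20 µM; growth read once vehicle control cultures reached saturation at 30 °C; 1 = growth at the plate median or of vehicle wells; lower values mean less growth of the strain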
Settings: S. cerevisiae deletion strains, growth OD

Measured: normalized growth

O=C(O)C1CCCN(CCC=C(c2ccccc2)c2ccccc2)C1 (stereo not drawn)
inactive: locus YAL013W, strain DEP1, hits give low values 1.04 | locus YAL040C, strain CLN3, hits give low values 1.06 | locus YCL061C, strain MRC1 (second series), hits give low values 1.01 | locus YDR150W, strain NUM1, hits give low values 1.01 | locus YDR363W, strain ESC2, hits give low values 1.02 | locus YER002W, strain NOP16, hits give low values 1 | locus YGR078C, strain PAC10, hits give low values 1.02 | locus YGR229C, strain SMI1, hits give low values 1.04 | locus YMR263W, strain SAP30, hits give low values 1.01 | locus YMR307W, strain GAS1, hits give low values 1.01 | locus YNL153C, strain GIM3, hits give low values 1.08 | locus YNL175C, strain NOP13, hits give low values 0.999 | locus YNL197C, strain WHI3, hits give low values 1 | locus YNL224C, strain SQS1, hits give low values 0.997 | locus YNL322C, strain KRE1, hits give low values 1.05 | locus YOR083W, strain WHI5 (second series), hits give low values 1.04 | locus YPL055C, strain LGE1, hits give low values 1.03 | locus YPL241C, strain CIN2, hits give low values 1.01
